Measurements reported in PubChem BioAssay (NCATS).
Results filed as inconclusive are left out. A call without a number means that no potency is given here. Calls of active or inactive are those of the source. The call rests on the fitted dose curve; in most records, active means well fitted curve in the direction sought with a large enough effect; inconclusive means small, poorly fitted or top-dose-only effect, or another doubt; inactive means no such curve, though single readings can be large; an effect the other way counts as inactive or inconclusive.

Key:
[1] = molecular target: Glutathione peroxidase 1 (Homo sapiens) (UniProt P07203); test: Primary qHTS Assay for Inhibitors of Recombinant Selenoprotein Glutathione Peroxidase 1 (GPX1) (AID 1845191); conditions: recombinant GPX1, GR-coupled NADPH fluorescence, 15 min; series mostly up to 48.8 µM; further: nearly all actives have a fitted effect of over 65% in size
Method in brief: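 Recombinant GPX1 (10 nM final) was preincubated with compound for 30 min at room temperature, then reacted with 1 mM GSH, 0.5 mM CHP, 0.5 mM NADPH and 100 nM glutathione reductase; NADPH fluorescence (340/450 nm) was read at 0 and 15 min.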

[2] = molecular target: Phospholipid hydroperoxide glutathione peroxidase GPX4 (Homo sapiens) (UniProt P36969); test: Primary qHTS Assay for Inhibitors of Recombinant Selenoprotein Glutathione Peroxidase 4 (GPX4) (AID 1845192); conditions: recombinant GPX4, GR-coupled NADPH fluorescence, 15 min; series mostly up to 50 µM; further: nearly all actives have a fitted effect of over 65% in size
Method in brief: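 GR-coupled readout: 100 nM GR, 1 mM GSH, 0.5 mM NADPH; NADPH fluorescence (ex 340/em 450 nm) read at t=0 and after 15 min RT. GPX4 200 nM, preincubated 30 min with compound; substrate 0.5 mM CHP.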

[3] = molecular target: Luciferin 4-monooxygenase (Photinus pyralis) (UniProt P08659); test: Primary firefly luciferase (FLuc) qHTS assay for identification of artifact compounds. (AID 1845220); conditions: purified firefly luciferase, luminescence, 5 min; series mostly up to 54.1 µM; further: nearly all actives have a fitted effect of over 60% in size
Method in brief: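 qHTS, 15 min compound preincubation with substrate (10 uM luciferin, 10 uM ATP) at RT, then 10 nM FLuc; 5 min; luminescence; % inhibition vs no-enzyme/DMSO controls, 4-parameter Hill fit.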

[4] = Primary fluorescence-based thiol-reactive (MSTI) qHTS assay for identification of artifact compounds. (AID 1845221); conditions: MSTI thiol-reactivity probe, 1 h; series mostly up to 53.8 µM; further: nearly all actives have a fitted effect of over 65% in size; further: potency means the concentration at half of the fitted maximal effect;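 on activity change, negative = thiol reactive: thiol-reactive compounds lower the probe fluorescence signal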
Method in brief: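 One-hour, room-temperature, dark incubation of compound with 4 uM MSTI in PBS (pH 7.4, 2% DMSO) precedes a fluorescence read at 525 nm excitation, 598 nm emission; Hill-equation fitting yields concentration-response values.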

[5] = test system: Nanoluciferase (engineered Oplophorus gracilirostris luciferase); test: Primary Nanoluciferase (NLuc) qHTS assay for identification of artifact compounds. (AID 1845222); conditions: NLuc-conditioned medium, Nano-Glo luminescence, 5 min; series mostly up to 54.1 µM
Method in brief: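 Luminescence read-out of secreted NLuc in S16 cell conditioned medium (1:55); compounds tested with 15 min RT preincubation, then Nano-Glo substrate 1:100, 5 min. % inhibition vs no-enzyme and DMSO controls, 4-parameter Hill fit.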

Sequence of Glutathione peroxidase 1 (Homo sapiens) (P07203 whole entry, looked up): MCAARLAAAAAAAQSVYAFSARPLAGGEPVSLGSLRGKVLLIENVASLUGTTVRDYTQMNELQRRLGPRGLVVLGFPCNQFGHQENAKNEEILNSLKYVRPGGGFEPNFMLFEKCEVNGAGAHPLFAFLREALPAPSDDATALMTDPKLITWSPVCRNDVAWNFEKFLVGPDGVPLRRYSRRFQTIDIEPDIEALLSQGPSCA
Sequence of Phospholipid hydroperoxide glutathione peroxidase GPX4 (Homo sapiens) (P36969 whole entry, looked up): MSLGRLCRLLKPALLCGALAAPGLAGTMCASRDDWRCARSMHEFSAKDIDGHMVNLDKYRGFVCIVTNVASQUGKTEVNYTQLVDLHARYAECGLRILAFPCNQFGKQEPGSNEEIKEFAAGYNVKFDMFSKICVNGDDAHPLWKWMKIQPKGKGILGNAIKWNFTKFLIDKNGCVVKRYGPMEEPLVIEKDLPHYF

CC[C@H](/C=C/[C@@H](C)[C@H]1CC[C@H]2[C@@H]3CC=C4C[C@@H](O)CC[C@]4(C)[C@H]3CC[C@]12C)C(C)C
activity, negative = inhibition [1]: -3.99% [at 4.49 µM] (inactive)
activity change, negative = inhibition [2]: 1.85% [at 4.52 µM] (inactive)
activity change, negative = inhibition [3]: 2.1% [at 6.45 µM] (inactive)
activity change, negative = thiol reactive [4]: -7.95% [at 6.41 µM] (inactive)
activity, negative = inhibition [5]: 1.22% [at 6.45 µM] (inactive)

CC1=C(C)C(=O)OC(C(C)C2C(O)CC3C4C5OC5C5(O)CC(OC6OC(CO)C(O)C(O)C6O)CC(O)C5(C)C4CCC32C)C1 (stereo not given)
Potency [1]: inactive
Potency [2]: inactive
Potency [3]: inactive
Potency [4]: inactive
Potency [5]: inactive

C=CC1C(O[C@@H]2O[C@H](CO)[C@@H](O)[C@H](O)[C@H]2O)OC=C(C(=O)OC)C1CC(=O)O (stereo not given in full)
Potency [1]: inactive
Potency [2]: inactive
Potency [3]: inactive
Potency [4]: inactive
Potency [5]: inactive

C[C@@H]1O[C@@H](O[C@H]2[C@H](O[C@H]3CC[C@@]4(C)C(CC[C@]5(C)C4CC=C4[C@@H]6CC(C)(C)CC[C@]6(C(=O)O)CC[C@]45C)[C@]3(C)CO)OC[C@H](O)[C@@H]2O)[C@H](O)[C@H](O[C@@H]2OC[C@@H](O)[C@H](O)[C@H]2O)[C@H]1O (stereo not given in full)
Potency [1]: inactive
Potency [2]: inactive
outcome [3]: inactive [at 11.6 µM]
activity change, negative = thiol reactive [4]: 366% [at 11.5 µM] (inactive)
activity, negative = inhibition [5]: 0.957% [at 11.6 µM] (inactive)

CC(=O)O[C@H]1C[C@@H]2[C@]3(CC[C@]4(C)[C@@H](C5(C)CCC(C(C)(C)O)O5)[C@@H](O)C[C@@]24C)C[C@@]32CC[C@H](O[C@@H]3OC[C@@H](O)[C@H](O)[C@H]3O)C(C)(C)[C@H]12 (stereo not given in full)
Potency [1]: inactive
Potency [2]: inactive
Potency [3]: inactive
Potency [4]: inactive
Potency [5]: inactive

CON(C)C(=O)N1N=C(c2cc(F)ccc2F)S[C@@]1(CCCN)c1ccccc1
Potency [1]: inactive
Potency [2]: inactive
Potency [3]: inactive
Potency [4]: inactive
Potency [5]: inactive

CC(C)C1=CC2=CCC3[C@](C)(CCC[C@@]3(C)C(=O)O)C2CC1O (stereo not given in full)
Potency [1]: inactive
Potency [2]: inactive
Potency [3]: inactive
Potency [4]: inactive
Potency [5]: inactive

COC(=O)C1=COC(OC2OC(CO)C(O)C(O)C2O)C2C1CC(OC(=O)C(O)CC(=O)O)C2C (stereo not given)
Potency [1]: inactive
Potency [2]: inactive
Potency [3]: inactive
Potency [4]: 13 µM (active)
Potency [5]: inactive

C[C@@H]1O[C@@H](O[C@H]2[C@H](O[C@H]3[C@H](O[C@H]4CC[C@@]5(C=O)C(CC[C@]6(C)C5CC=C5C7CC(C)(C)C[C@@H](O)[C@]7(C)CC[C@]56C)C4(C)C)O[C@H](C(=O)O)[C@@H](O)[C@@H]3O)OC[C@@H](O)[C@@H]2O)[C@H](O)[C@H](O)[C@H]1O (stereo not given in full)
Potency [1]: inactive
Potency [2]: inactive
activity change, negative = inhibition [3]: 0.64% [at 11.6 µM] (inactive)
activity change, negative = thiol reactive [4]: 114% [at 11.5 µM] (inactive)
activity, negative = inhibition [5]: 3.37% [at 11.6 µM] (inactive)

CC1(C)CC[C@]2(C(=O)O)CC[C@]3(C)C(=CCC4[C@@]5(C)CC[C@H](O[C@@H]6O[C@H](C(=O)O)[C@@H](O)[C@H](O)[C@H]6O)C(C)(CO)C5CC[C@]43C)C2C1 (stereo not given in full)
Potency [1]: inactive
Potency [2]: inactive
Potency [3]: inactive
Potency [4]: inactive
Potency [5]: inactive

O=C(COc1ccc(Cl)cc1)NC1CCC(NC(=O)COc2ccc(Cl)cc2)CC1 (stereo not given)
Potency [1]: inactive
Potency [2]: inactive
Potency [3]: inactive
Potency [4]: inactive
Potency [5]: inactive

COC(=O)C1(Cc2ccc(O)cc2)OC(=O)C(OC)=C1c1ccc(O)cc1 (stereo not given)
Potency [1]: inactive
Potency [2]: inactive
Potency [3]: inactive
Potency [4]: inactive
Potency [5]: inactive

C[C@@H]1O[C@@H](O[C@H]2[C@H](O)[C@@H](O)[C@H](OC[C@H]3O[C@@H](OC(=O)[C@]45CCC(C)(C)C[C@H]4C4=CCC6[C@@]7(C)C[C@H](O)[C@H](O[C@@H]8O[C@H](CO)[C@@H](O)[C@H](O)[C@H]8O)[C@@](C)(C(=O)O)C7CC[C@@]6(C)[C@]4(C)CC5)[C@H](O[C@@H]4O[C@H](CO)[C@@H](O)[C@H](O)[C@H]4O)[C@@H](O)[C@@H]3O)O[C@@H]2CO)[C@H](O)[C@H](O)[C@H]1O (stereo not given in full)
outcome [1]: inactive [at 9.52 µM]
activity change, negative = inhibition [2]: 0.162% [at 9.73 µM] (inactive)
outcome [3]: inactive [at 11.6 µM]
activity change, negative = thiol reactive [4]: 1.9% [at 11.5 µM] (inactive)
activity, negative = inhibition [5]: 4.14% [at 11.6 µM] (inactive)

O=C(O)c1cc(O[C@@H]2O[C@H](CO[C@@H]3OC[C@@H](O)[C@H](O)[C@H]3O)[C@@H](O)[C@H](O)[C@H]2O)c2ccccc2c1O
Potency [1]: inactive
Potency [2]: inactive
Potency [3]: inactive
Potency [4]: 3.67 µM (active)
Potency [5]: inactive

COc1cc(/C=C/C(=O)OC2CC3CCC2(C)C3(C)C)ccc1O (stereo not given)
Potency [1]: inactive
Potency [2]: inactive
Potency [3]: inactive
Potency [4]: inactive
Potency [5]: inactive
